Results on 35 molecules are retold here after PubChem BioAssay (NCATS).

Inconclusive results are not listed. Where a call stands in place of a potency, no number is given. Calls of active or inactive are those of the source. Calls come from the whole dose curve; as a rule, active = well fitted inhibition curve with a large enough effect; inconclusive = small, poorly fitted or top-dose-only effect; inactive = flat fitted curve, though single readings scatter.

This experiment can be described thus: qHTS to identify inhibitors of the type 1 interferon - major histocompatibility complex class I in skeletal muscle: primary screen against the NCATS Pharmaceutical Collection (AID 1347407).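 Note: luminescence of HiBiT knocked into endogenous HLA-B as interferon-induced MHC class I level.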 The settings on record: human skeletal muscle cells, IFN-b-induced MHC-I HiBiT luminescence, 24 h; series mostly up to 45.9 µM. In short, it runs like this:
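A qHTS format is used: 8-point, 1:5 compound series with 46 uM top final concentration, applied alongside 4 ng/ml IFN-beta to HLA-B*08:01-HiBiT knock-in myoblasts. Luminescence is measured after 24 h treatment.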
A general note: Quantitative high-throughput screening tests each substance at several concentrations.
As to `Cc1ccc(N=CN(C)C=Nc2ccc(C)cc2C)c(C)c1`, the Potency entry is “inactive”.
Then `NCc1cccnc1`, with “inactive”; and `CCOC(C(=O)OCCN(C)C)(c1ccccc1)c1ccccc1`, with “inactive”; and `C[C@H]1CNCCc2ccc(Cl)cc21`, with “inactive”.
As to `CC1Sc2c(C(=O)O)c(=O)c3cc(F)c(N4CCNCC4)cc3n21` (stereo not given), the Potency entry was “inactive”.
Regarding `CC(=O)OC1(c2ccccc2)CCN(CCc2ccccc2)CC1`, the Potency result is “inactive”.
Regarding `Cc1nnc2n1-c1sc(CCC(=O)N3CCOCC3)cc1C(c1ccccc1Cl)=NC2`, the Potency entry is “inactive”.
For `CCN(CC)CCOC(=O)C(C)(c1ccccc1)c1ccccc1`, the Potency result is “inactive”.
Under `CC[C@H]1C[C@H]2[C@@H]3CCC4=CC(=O)CC[C@@H]4[C@H]3CC[C@]2(C)[C@H]1O` stands “inactive”; under `COc1cc(N)c(Cl)cc1C(=O)NC1CN2CCC1CC2` (stereo not given), “inactive”; under `O=C(O)CCCCCCNC1c2ccccc2CCc2ccccc21`, “inactive”.
On to `CCOC(=O)NC(O)C(Cl)(Cl)Cl` (stereo not given), for which the Potency result was “inactive”.
In the case of `CCO[C@H]1O[C@@H]2OC3(C)CC[C@H]4[C@H](C)CC[C@@H]([C@H]1C)[C@@]24OO3`, the Potency result was “inactive”.
Under `Oc1ccc([C@H]2CNCc3c2ccc(O)c3O)cc1O` stands “inactive”; under `O=C1NCN(c2ccccc2)C12CCN(CCCOc1ccc(F)cc1)CC2`, “inactive”; under `Cc1nnc2n1-c1sc(CCc3ccc(CC(C)C)cc3)cc1C(c1ccccc1Cl)=NC2C` (stereo not given), “inactive”.
Then `CN(C)C(=S)SSC(=S)N(C)C`, with “inactive”; and `CCOC(=O)NC(C)(C)Cc1ccc(Cl)cc1`, with “inactive”; and `COP(=O)(OC)C(O)C(Cl)(Cl)Cl` (stereo not given), with “inactive”.
Consider `CN1CCC(N(Cc2ccccc2)c2ccccc2)CC1`, for which the Potency result is “inactive”.
Then `CC(Cc1ccc2c(c1)OCO2)NO` (stereo not given), with “inactive”; and `Cc1cccc(Cc2cnc[nH]2)c1C`, with “inactive”.
For `CCOC(=O)c1ncn2c1CN(C)C(=O)c1c(I)cccc1-2`, the Potency result is “inactive”.
In the case of `COc1cc(CC(C)N)cc2c1OCO2` (stereo not given), the Potency result was “inactive”.
As for `Sc1ccccc1Cl`, the Potency result was “inactive”.
On to `COc1ccc2[nH]cc(CCN(C(C)C)C(C)C)c2c1`, for which the Potency result is “inactive”.
Turning to `CCC1(c2cccc(O)c2)CCCCN(C)C1` (stereo not given), the Potency result was “inactive”.
As to `O=C(N[C@H]1N=C(c2ccccc2F)c2cccc3c2N(CC3)C1=O)c1cc2ccccc2[nH]1`, the Potency entry was “inactive”.
Then `COc1ccc(OC)c(CC(C)N)c1` (stereo not given), with “inactive”; and `CCN(Cc1ccc(Cl)nc1)/C(=C/[N+](=O)[O-])NC`, with “inactive”.
Regarding `CC1COC2(c3ccccc3Cl)c3cc(Cl)ccc3NC(=O)CN12` (stereo not given), the Potency entry was “inactive”.
Under `C=CC[C@]1(O)CC[C@H]2[C@@H]3CCC4=CC(=O)CCC4=C3C=C[C@@]21C` stands “inactive”.
On to `CC(C)(C)OC(=O)c1ncn2c1[C@@H]1CCCN1C(=O)c1c(Br)cccc1-2`, for which the Potency result was “inactive”.
Take `OC(c1ccccc1)(c1ccccc1)C1CCNCC1`: the Potency entry was “inactive”.
On to `O=C(CCl)c1ccc(Cl)cc1Cl`, for which the Potency result was “inactive”.
